TTR transcr act – TTR transcription activation, primary screen. activation, % at 16.7 µM. SH-SY5Y TTR promoter Gaussia luciferase, luminescence; 100% = recombinant luciferase protein wells. hit rate 1.3% among 92,000. AID 1117267;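 active = activation above the mean of all tested compounds plus 3 SD, cut at about 9.5% in these data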;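 note: cells exposed to compounds for one day before reading; 0% = median of all test compound wells on the plate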
HuH7 TTR inh – HuH7 TTR transcription inhibition, counter-screen; shares compounds with TTR transcr act; HuH7 TTR promoter-Gaussia luciferase reporter, luminescence; inhibition, % at 16.7 µM; hit rate 4% among 1,100; AID 1117279;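 active = average inhibition above the solvent-only control wells' mean plus 3 SD, cut at about 15% in these data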;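 note: 0% = cells with DMSO only and 100% = cells with inhibitor control FD; inhibitors lower well luminescence so higher value means more inhibition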
TTR up confirm – human TTR transcription activation, confirmation | shares compounds with TTR transcr act | SHSY5Y TTR promoter Gaussia luciferase, luminescence; 100% = purified Lucia enzyme wells, no cells | activation, % at 16.7 µM | 1,100 tested, under 10 active;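 active = mean activation above a set limit taken from the earlier primary screen, cut at about 11% in these data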;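 note: 0% = DMSO-treated cells and 100% = recombinant Lucia luciferase without cells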
Active calls of the source: *. Only a selection was taken, and hits are over-represented in it overall.

How did CN1OC[C@@H]2CN(C(=O)CCc3ccccc3)[C@H](c3cccc(Oc4ccccc4)c3)C[C@@H]21 do in these assays?
TTR transcr act: 0.0

How did Cc1cc(C)n(S(=O)(=O)c2ccccc2[N+](=O)[O-])n1 do in these assays?
TTR transcr act: -1.9

How did CC(C)CNC(=O)COCc1cc(-c2ccc3c(c2)OCO3)on1 do in these assays?
TTR transcr act: 11.7*; HuH7 TTR inh: -1.9; TTR up confirm: 1.3

What do the screens show for `Nc1ccccc1C(=O)N1O[C@@H]2C=C[C@H]1C2`?
TTR transcr act: 0.1

What do the screens show for `COc1ccc(CN2C(=O)CCCC2(C)c2nnnn2-c2c(C)cccc2C)cc1OC` (centres undefined)?
TTR transcr act: 1.0

How did CC1(C(=O)Nc2ccc(Cl)c(Cl)c2)CCN1C(=O)C1CCCCC1 (centres undefined) do in these assays?
TTR transcr act: 0.4

What do the screens show for `Cc1cc(-c2ccccc2)[nH]c(=O)c1C#N`?
TTR transcr act: 0.2

What do the screens show for `O=C(NCc1ccc(C(F)(F)F)cc1)O[C@H]1CC[C@@]23CCCN2C(=O)CCC[C@H]3C1`?
TTR transcr act: -1.8

What do the screens show for `CCOc1ccccc1-c1nc(C(N)=O)c2[nH]c(=O)n(-c3ccc(F)cc3)c2n1`?
TTR transcr act: 0.8

How did CC1=C(C(=O)OCc2ccccc2)C(c2ccccc2Cl)NC(=O)N1C (centres undefined) do in these assays?
TTR transcr act: 2.4

Results for COCO[C@@H]1CC(CO)=C[C@H]2OCO[C@H]21 ?
TTR transcr act: 7.3

Results for C[C@H]1CCC[C@@H](O)CC(=O)c2c(O)cc(O)cc2CC(=O)O1 ?
TTR transcr act: -2.0

Results for Cc1ccc(-c2n[nH]c(=S)n2/N=C/c2cccs2)cc1 ?
TTR transcr act: 14.4*; HuH7 TTR inh: -16.2; TTR up confirm: -0.2

Results for C=CCNC1CCC12CCC(c1ccccc1)CC2 (centres undefined) ?
TTR transcr act: 5.2

How did CN(C)CCCNC(=O)c1ccc(-c2ccccc2)cc1 do in these assays?
TTR transcr act: 22.0*; HuH7 TTR inh: -10.0; TTR up confirm: 0.1

How did O=C(CCc1c[nH]c2ccccc12)OCc1cccc([N+](=O)[O-])c1 do in these assays?
TTR transcr act: 0.0

Results for CC1CCN(c2ccc3nnc(CCC(=O)N4CCN(c5ccccc5F)CC4)n3n2)CC1 ?
TTR transcr act: 3.1

What do the screens show for `CC(C)c1ccc(/C=N/n2c(COc3ccccc3)n[nH]c2=S)cc1`?
TTR transcr act: 2.0

How did Cc1ccnc2c(N3C(=O)C4C5C=CC(C5)C4C3=O)cccc12 (centres undefined) do in these assays?
TTR transcr act: 9.8*; HuH7 TTR inh: -8.4; TTR up confirm: -0.5

What do the screens show for `COC(=O)c1cc(-c2cccc3ccccc23)c(=O)n2c1CCC2`?
TTR transcr act: -1.0

How did CC1(C(=O)Nc2ccc3ccccc3c2)CCC(=O)N1CC(F)(F)F (centres undefined) do in these assays?
TTR transcr act: 13.1*; HuH7 TTR inh: -13.7; TTR up confirm: 0.6

What do the screens show for `COC(=O)c1ccc(CN2C(=O)c3ccccc3C2=O)o1`?
TTR transcr act: 0.4

Results for O=C(Nc1ccc(C(F)(F)F)cc1)OC1CC2CC1[C@H]1CCCCN1C2 (some centres undefined) ?
TTR transcr act: 1.0

How did Cc1cc2nc(-c3cccc(Cl)c3)c(CC3CCCCC3)n2c(C)c1Br do in these assays?
TTR transcr act: 2.1

What do the screens show for `O=C(Cc1cccc(NC(=O)C2CCCN(C(=O)c3ccccc3)C2)c1)Nc1cccc(C(=O)N2CCCCC2)c1` (centres undefined)?
TTR transcr act: 2.6

Results for O=C(OCC#CCSc1nnc(-c2cccc3ccccc23)o1)c1ccsc1 ?
TTR transcr act: -0.7

Results for Cc1cccc2cc(C(c3nnnn3Cc3ccc4c(c3)OCO4)N3CCCC3)c(=O)[nH]c12 (centres undefined) ?
TTR transcr act: 10.6*; HuH7 TTR inh: -12.8; TTR up confirm: 0.7

What do the screens show for `CCN(CC)c1ccc(N=Cc2ccccc2[N+](=O)[O-])cc1`?
TTR transcr act: -3.0

How did O=C1CN(C(=O)NCC(=O)N[C@H](C(=O)O)c2ccccc2)c2ccccc2N1 do in these assays?
TTR transcr act: 0.8

How did COC(=O)c1ccc(=O)c2nc3/c(=C/O)c(O)cc(=O)c3[nH]c12 do in these assays?
TTR transcr act: -0.7

What do the screens show for `COc1ccc(C(=O)NNC(=O)C2CCN(S(=O)(=O)c3ccc(C)cc3)CC2)cc1`?
TTR transcr act: -1.9

How did COc1ccc(N2CCN(C(=O)c3ccc4c(c3)OCO4)CC2)cc1 do in these assays?
TTR transcr act: 20.9*; HuH7 TTR inh: -12.6; TTR up confirm: 1.1

What do the screens show for `C/C=C/c1cccc(-c2nc(C(=O)NC3Cc4ccccc4C3)cc3c2[C@@H](CCO)N(C(C)=O)C3)c1`?
TTR transcr act: 0.6

Results for COc1cccc(S(=O)(=O)N(C)C[C@@H]2OCc3cn(nn3)CCCC(=O)N([C@@H](C)CO)C[C@H]2C)c1 ?
TTR transcr act: 11.4*; HuH7 TTR inh: -7.5; TTR up confirm: 0.6

How did C=Cn1cc(CNC[C@H]2O[C@@H](n3cc(C)c(=O)[nH]c3=O)C[C@@H]2O)c(C)n1 do in these assays?
TTR transcr act: 11.4*; HuH7 TTR inh: -13.2; TTR up confirm: -0.5

Results for COC(=O)c1cc(-c2cc(Cl)cc(Cl)c2)c(=O)n2c1CCC2 ?
TTR transcr act: 3.8

Results for Cn1nc(C(=O)NC2CCC(O)CC2)c2ccccc2c1=O (centres undefined) ?
TTR transcr act: -0.2

Results for Cc1ccccc1CN1CCCCC(NC(=O)Nc2ccccc2-c2ccccc2)C1=O (centres undefined) ?
TTR transcr act: -1.4

What do the screens show for `Cc1cc(C)cc(OCC(=O)NNC(=O)c2ccoc2C)c1`?
TTR transcr act: 0.6

How did COC(=O)CC/C(O)=C1\C(=O)CC(C)(C)CC1=NCCc1nc2ccccc2[nH]1 do in these assays?
TTR transcr act: 5.9

How did C=CCNCCCCOc1ccc(OCc2ccccc2)cc1 do in these assays?
TTR transcr act: 1.1

What do the screens show for `CCOc1ccccc1N1CCN(C(=S)NCc2ccc(Cl)cc2)CC1`?
TTR transcr act: 3.5

Results for CCN(CC)c1nc2ccccc2c(N)c1-c1ccccc1 ?
TTR transcr act: 9.1

Results for CN1CCC(N[C@@H](Cc2c[nH]c3ccccc23)C(=O)NCC(c2ccccc2)c2ccccc2)(C(=O)NC2CCCCC2)CC1 ?
TTR transcr act: -5.0

Results for CCC(C)(C)n1nnnc1C(c1ccc(C)cc1)N1CCCC1 (centres undefined) ?
TTR transcr act: 18.1*; HuH7 TTR inh: -7.4; TTR up confirm: 1.1

Results for CC(O)CNc1nc(NCc2ccccc2)c2cnn(C)c2n1 (centres undefined) ?
TTR transcr act: 0.5

What do the screens show for `CCN(CC(=O)Nc1ccc(OC)cc1)C(=O)c1ccc(OCc2c(C)noc2C)cc1`?
TTR transcr act: -0.2

What do the screens show for `COc1ccc(N(C(C)C(=O)N/N=C/c2ccc(OC)c(OC)c2)S(C)(=O)=O)cc1` (centres undefined)?
TTR transcr act: -1.1

What do the screens show for `COC(=O)c1cc(-c2cccc3c2sc2ccccc23)c(=O)n2c1CCC2`?
TTR transcr act: -1.3

What do the screens show for `c1ccc(-c2nnc3nc(N4CCCCC4)nc(N4CCCCC4)n23)cc1`?
TTR transcr act: 2.8

What do the screens show for `Cn1c2ccccc2c2ncn(Cc3ccco3)c(=O)c21`?
TTR transcr act: -1.5

Bioassay records (PubChem)
